This is part of a sample that, as a whole, favours compounds with a hit. Of some 83,000 tested, about 20% had one in any assay.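 48-hour exposure, single concentration, 96-well plates; percent growth endpoint where 0 means no net growth. Active: below 10.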 A number with no mark means an inactive call. Calls of active or inactive are those of the source.

Common to all, as to test: NCI-60 one-dose screen, 48 h (100 = growth as untreated, 0 = no growth, -100 = all killed)
Holding throughout (conditions): 10 µM unless noted

In assay [1] the test system is NCI-H23 lung.
The test system of assay [2] is NCI-H226 lung.
The test system of assay [3] is NCI-H322M lung.
For assay [4], the system named is NCI-H460 lung.
For assay [5], the system named is HOP-92 NSCLC.
The test system of assay [6] is NCI-H522 lung.
Assay [7] has as its system A549/ATCC NSCLC.
For assay [8], the system named is 786-0 renal.
In assay [9] the test system is COLO 205 colon.
Assay [10] concerns HOP-62 NSCLC.

Consider `O=C(Nc1cccc(-n2cnc3cc(-c4ccc(O)cc4)ccc32)c1)C1CC1`, for which the growth was 40.1% in assay [1]; 13.8% in assay [2]; 48% in assay [3]; 7.41% (active) in [4]; 125% in assay [5]; 5.82% (active) in assay [6]. Further, the growth in [7] is 27.4%; in assay [8] it was 25.8%; in assay [9], 34.2%.

With `O=c1oc2ccc(Br)cc2cc1C1=CSc2nc3sc4c(c3c(=O)n2N=C1)CCCC4`, the growth is 96.6% in assay [1]; 92.5% in assay [2]; 96.6% in assay [3]; 80.6% in [10]; 102% in assay [4]; 88.5% in assay [6]. For the same compound, the growth in [7] is 105%; in [8] it was 120%; in [9] it was 105%.

Regarding `O=C(Cn1c2c(sc1=O)[C@H]1[C@@H](O)[C@@H](O)[C@H](O)[C@@H]1CS2)N1CCOCC1`, the growth in assay [1] is 105%; in [2], 101%; in [3], 107%; in assay [10], 92.7%; in assay [4], 106%; in assay [6], 91.7%. Further, the growth in assay [7] was 106%; in assay [8], 98.7%; in assay [9], 116%.

`COc1ccc2[nH]c(O)c(N=NC(=O)Cn3c(-c4ccccc4)nc4cc(C)ccc43)c2c1`: the growth was 13.4% in assay [1]; 11.7% in assay [2]; 49.5% in assay [3]; 47.9% in assay [10]; 44.3% in assay [4]; 57% in assay [6]. For the same compound, the results for the growth in assay [7], in [8] and in [9] were 15.3%, 4.55% (active) and 64.5%, respectively.

Consider `C/C(=N\Nc1ccc(S(N)(=O)=O)cc1)c1ccc(N=Nc2c(Nc3ccccc3)[nH][nH]c2=O)cc1`, for which the growth in assay [1] is 0.196% (active); in assay [2] it was 42.5%; in [3] it was 9.22% (active); in assay [4], 8.87% (active); in [5], -7.76% (active); in assay [6] it was -28.8% (active). In addition, the growth in assay [7] was 75%; in assay [8] it was -45.3% (active); in [9], -10.5% (active).

Turning to `CC1=C(C#N)C2=NNCC(c3ccccc3)=NN2C(c2ccccc2)=C1`, the growth was 105% in assay [1]; 111% in assay [2]; 105% in assay [3]; 85.6% in assay [10]; 111% in assay [4]; 93.7% in assay [6]. The growth in assay [7] was 99.3%; in [8] it was 98.2%; in [9], 113%.

For `COc1cc(CNC(=O)/C=C/c2ccc3c(c2)OCO3)ccc1OCc1cn(-c2ccc([N+](=O)[O-])cc2)nn1`, the growth was 88.8% in assay [1]; 60.6% in [2]; 91.5% in [3]; 94.6% in assay [4]; 96.7% in [5]; 84.9% in [6]. For the same compound, the growth in assay [7] is 91.6%; in [8], 90.6%; in [9] it was 118%.

`O=C(Nc1ccccc1)N1CCN(c2cc(-c3cn(-c4ccccc4)nc3-c3cccc(O)c3)ccn2)CC1`: the growth in [1] is 71%; in [2] it was 75.4%; in assay [3], 104%; in assay [10] it was 80.8%; in [4], 70%; in [6] it was 74.1%. The growth in assay [7] was 53.9%; in assay [8], 94.6%; in assay [9], 45.1%.

Regarding `Cc1ccc(NC(=O)[C@]23CCC(C)(C)CC2C2=CCC4[C@@]5(C)C[C@@H](O)[C@H](O)[C@@](C)(CO)C5CC[C@@]4(C)[C@]2(C)CC3)cc1` (stereo partly specified), the growth was 29.5% in [1]; 9.45% (active) in [2]; 69.3% in assay [3]; 3.15% (active) in [4]; -19.6% (active) in assay [5]; 12.3% in assay [6]. Further, the growth was 20.5% in assay [7], 17.1% in assay [8] and -65.9% (active) in assay [9].

The record behind these values is PubChem BioAssay (NCI).
